# Spn MK inh: inhibitors of Streptococcus pneumoniae mevalonate kinase; inhibition, % at 10 µM; purified MK, PK/LDH-coupled NADH absorbance 340 nm; actives 0.48% (n = 65,000);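 active = ranked among the strongest by inhibition in the single 10 µM screen, a fixed top-ranked set picked for dose follow-up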
# A340 absorber: absorbance at 340 nm; fold change at 10 µM; AID 708; 65,000 tested, under 10 active; compound absorbance at 340 nm, fold over control;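 active = at 10 µM dose, initial 340 nm absorbance at least 2 fold that of control wells; inactive = change under 2 fold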;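 note: initial absorbance extrapolated from kinetic A340 decline of NADH oxidation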
# DPM-DC inhibit: S. pneumoniae DPM-DC inhibition; purified DPM-DC, PK/LDH coupled NADH fluorescence; AID 556; actives 0.49% (n = 65,000); calls only at 10 µM;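 active = the 320 compounds with the highest percent inhibition in the single-dose primary screen, excluding strongly autofluorescent ones, cut at about 32% in these data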;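 note: kinetic rate of NADH fluorescence loss reporting ADP formed by the decarboxylase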
# Spn PMK inh: inhibitors of Streptococcus pneumoniae phosphomevalonate kinase; inhibition, % at 10 µM; purified PMK, PK/LDH-coupled NADH absorbance 340 nm; AID 539; actives 0.49% (n = 65,000);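 active = top-ranked compounds by inhibition in the single 10 µM screen, taking a fixed number of the strongest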;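 note: 0% = full reaction with DMSO carrier and 100% = background rate without enzyme reaction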
# NADH coupling: blocks coupling enzymes of NAD/NADH assays; IC50, µM (highest dose often 10 µM), for the others: at the top dose inhibition; AID 774; actives 0.02% (n = 65,000); coupled PK/LDH NADH assays, four targets;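 active = single-dose screening hits from any of four coupled enzyme assays that gave an IC50 when retested across doses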;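 note: the DPM-DC format reads NADH fluorescence rather than 340 nm absorbance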
# Autofluor 339: intrinsic fluorescence of library compounds, ex339/em460 – biochemical, MLSMR library, data from DPM-DC assay, artefact control, profiling panel | compound autofluorescence, ex339/em460 nm, NADH buffer; stronger effect = higher value; 1 = no-compound wells, NADH background | AID 709 | fluorescence fold increase at 10 µM | actives 5.5% (n = 65,000);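 active = at 10 µM, mean starting fluorescence two-fold or more over control wells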;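 note: signal is the first read of a kinetic run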
# Active calls of the source: *; i = inactive; . = no result shown. Rows were chosen to be rich in hits. Some 6.5% of all compounds tested hit in one or more screens of this group.
SMILES,Spn MK inh,A340 absorber,DPM-DC inhibit,Spn PMK inh,NADH coupling,Autofluor 339
COC(=O)c1cc(NCc2cccs2)ccc1N1CCOCC1,14.0,1,i,12.0,10.0%,1.36
Cc1c(O)c(CN2CCCCC2)cc2c3c(c(=O)oc12)CCC3,0.0,1.03,.,5.0,2.0%,2.48*
Cc1ccc2cccc(SCC(=O)N3CCOCC3)c2n1,6.0,0.99,.,11.0,5.0%,2.48*
CCN(CC)C(=O)C1CCCN(C/C=C/c2ccccc2)C1 (configuration not stated),47.0*,1.05,i,14.0,20.0%,1.08
CN(C)CCN(Cc1ccccc1)c1ccnc(N(C)C)c1C#N,56.0*,1.1,i,7.0,22.0%,1.38
Cc1ccc(OCC(=O)N(C)CCc2ccccn2)cc1,53.0*,1.04,i,6.0,20.0%,1.1
COc1cc(C2Nc3ccccc3C(=O)N2c2ccccc2OC)ccc1O (configuration not stated),2.0,1.01,.,12.0,7.0%,5.1*
Cc1ccccc1OCc1nc2ccccc2c(=O)n1NC(=O)c1ccco1,2.0,1,i,0.0,1.0%,1.1
CCOC(=O)c1cccc(NC(=O)c2cccs2)c1,6.0,1.04,i,5.0,5.0%,1.17
CCOC(=O)C1=C(N)OC2=C(C(=O)CCC2)C1c1cccnc1 (configuration not stated),12.0,1.03,i,0.0,4.0%,1.12
Cc1sc2nc3n(c(=O)c2c1C)CCCS3,2.0,1.09,i,2.0,2.0%,1.14
CCCCOC(=O)C1=C(C)Nc2ncnn2C1c1cccc(OC)c1OC (configuration not stated),5.0,0.98,i,6.0,4.0%,1.02
O=c1[nH]c(-c2ccc(Cl)cc2)nc2c1cnn2-c1ccccc1,7.0,1.06,i,0.0,7.0%,2.3*
O=C(Nc1ccc(F)cc1)N1CCC(c2nc3c(nnn3Cc3cccc(Cl)c3)c(=O)[nH]2)CC1,49.0*,1.01,i,9.0,22.0%,0.97
Cc1ccc2nc(Nc3ccccc3)c(/C=N/O)c(=O)n2c1,3.0,1.1,i,0.0,2.0%,1.1
C/C(NC1CCCCC1)=C(/C#N)C(=O)NCCN1CCOCC1,1.0,1.01,i,8.0,3.0%,1.1
Cc1cc2oc(=O)c3c(c2cc1OCc1nn[nH]n1)CCCC3,2.0,1.09,.,5.0,4.0%,3.29*
CCCCn1nnc(NC(=O)c2ccc(-c3ccccc3)cc2)n1,4.0,1.07,i,6.0,3.0%,1.13
Cn1nc(-c2ccc(Cl)cc2)c2cc(C(=O)NCCCN3CCOCC3)sc21,6.0,1.1,.,10.0,8.0%,2.1*
COCCNC(=O)C(c1ccc(C)o1)N(C(=O)c1snc(C(N)=O)c1N)c1cc(C)cc(C)c1 (configuration not stated),10.0,1.04,i,14.0,12.0%,2.15*
O=C(NCc1ccc(F)cc1)c1cnc2sccn2c1=O,8.0,1.12,.,2.0,5.0%,2.15*
CC(/C=C/c1ccccc1)NC(N)=O (configuration not stated),23.0,0.99,i,0.0,8.0%,0.98
N#Cc1nc(-c2ccc(OCc3ccccc3)cc2)oc1N1CCOCC1,17.0,1.02,i,15.0,11.0%,1.92
COc1ccc2c(c1)[nH]c1c(=O)n(CCN3CCCC3)cnc12,8.0,1.06,i,9.0,7.0%,0.91
CCOc1ccc(C(=O)Nc2ccc(NC(=O)c3ccco3)c(Cl)c2)cc1Br,0.0,1.11,i,11.0,4.0%,2.95*
SMILES,Spn MK inh,A340 absorber,DPM-DC inhibit,Spn PMK inh,NADH coupling,Autofluor 339
O=C(Nc1sc2c(c1C(=O)NC1CCCCC1)CCC2)c1ccco1,12.0,1.05,.,9.0,11.0%,3.57*
CCn1c(-c2ccc3[nH]c(C)c(C)c3c2)n[nH]c1=S,11.0,0.99,i,13.0,10.0%,1.12
CCN(CC)C(=O)C1CCCN(Cc2ccccc2C(F)(F)F)C1 (configuration not stated),45.0*,1.02,i,0.0,15.0%,1.06
CC1CCCC(NC(=O)CCn2c(=O)oc3ccccc32)C1C (configuration not stated),7.0,0.99,i,18.0,8.0%,1.13
CCC(C)(C)n1nnnc1C(c1cc2cc(C)ccc2[nH]c1=O)N1CCCC1 (configuration not stated),15.0,1.03,i,11.0,7.0%,1.42
CC(C)C(NS(=O)(=O)c1cccc2nsnc12)C(=O)N1CCc2ccccc2C1 (configuration not stated),5.0,1.04,i,12.0,6.0%,1.01
